Bioassay records from PubChem BioAssay.
SW480 rereplic: inducers of DNA re-replication in SW480 colon cancer cells; SW480 DNA re-replication, Hoechst DNA content imaging, 48 h; Potency, µM (highest dose often 46.1 µM), usual class: activators; 340,000 tested, 1.8% active; AID 624297; note: nearly all actives have a fitted effect of over 55% in size
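Quantitative HTS format with DMSO vehicle controls; 48 hr drug incubation at 37 C, then 40 min Hoechst staining and scanning imager measurement at 405 nm excitation.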
KB-V1 cytotox: KB-V1 MDR subline cytotoxicity | KB-V1 MDR cells viability, CellTiter-Glo, 72 h | Potency, µM (highest dose often 46.1 µM), usual class: cytotoxic | 400,000 tested, 3.4% active | AID 1347076; note: nearly all actives have a fitted effect of over 60% in size
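qHTS viability screen in drug-selected KB-V1 MDR cells: 72 h compound treatment at 37 degrees C, ATP luminescence end point.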
12-LOX inh: inhibitors of human 12S-lipoxygenase ALOX12 | P18054 | purified 12hLO, xylenol orange hydroperoxide absorbance | Potency, µM (doses to about 108 µM), most hits filed as inhibitors | 580,000 tested, 1.1% active
Target sequence (P18054 whole entry, looked up): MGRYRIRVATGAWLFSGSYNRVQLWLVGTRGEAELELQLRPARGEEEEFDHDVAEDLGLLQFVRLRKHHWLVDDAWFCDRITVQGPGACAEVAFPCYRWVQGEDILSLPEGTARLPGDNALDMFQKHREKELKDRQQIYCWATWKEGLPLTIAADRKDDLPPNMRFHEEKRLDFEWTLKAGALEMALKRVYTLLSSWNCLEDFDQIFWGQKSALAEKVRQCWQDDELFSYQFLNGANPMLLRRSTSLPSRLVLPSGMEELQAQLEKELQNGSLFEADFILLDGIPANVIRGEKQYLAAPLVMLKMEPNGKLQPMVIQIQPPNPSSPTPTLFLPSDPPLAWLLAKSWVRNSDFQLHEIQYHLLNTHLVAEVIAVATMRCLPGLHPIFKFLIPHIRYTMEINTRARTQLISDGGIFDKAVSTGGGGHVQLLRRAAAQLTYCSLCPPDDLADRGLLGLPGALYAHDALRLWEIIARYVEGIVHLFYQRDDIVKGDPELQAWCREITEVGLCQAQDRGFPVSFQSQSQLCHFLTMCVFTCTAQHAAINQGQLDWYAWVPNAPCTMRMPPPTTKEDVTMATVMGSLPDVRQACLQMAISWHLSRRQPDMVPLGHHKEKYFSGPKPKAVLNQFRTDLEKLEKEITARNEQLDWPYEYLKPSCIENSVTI
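Purified human 12hLO (150 nM final) in 25 mM Hepes, 0.01% Triton X-100, pH 7.0 was preincubated 15 min at room temperature with compound. Then 40 uM arachidonic acid was added, 30 min. Hydroperoxide was read by Fe-XO absorbance ratio 573/405 nm.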
KB-3-1 tox: KB-3-1 parental cell cytotoxicity | 400,000 tested, 1.4% active | Potency, µM (top dose mostly 46.1 µM), hits mostly cytotoxic | AID 1347075 | KB-3-1 viability, CellTiter-Glo ATP luminescence, 72 h; note: nearly all actives have a fitted effect of over 60% in size
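KB-3-1 cells, DMEM (no phenol red) + 10% FBS; compound by pin transfer, 72 h, 37 °C. Readout: CellTiter-Glo luminescence after 10 min. Data normalized, curve-fitted.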
PINK1 expr mod: PINK1 expression modulation. 410,000 tested, 0.2% active. PINK1 immunofluorescence, high-content cytometry, 24 h. Potency, µM (doses to about 76.6 µM), usual class: activators; active = well fitted activation curve with a large enough effect; inconclusive = small, poorly fitted or top-dose-only effect; cell line not stated here; note: nearly all actives have a fitted effect of over 65% in size
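PINK1 protein, normally rapidly degraded, was detected by immunofluorescence after 24 hour compound treatment of a stable cell line. Titration data (5 concentrations) came from laser-scanning cytometry, with CCCP-treated wells as controls.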
MCF10A rerep: inducers of DNA re-replication in MCF 10A breast cells; MCF 10A DNA re-replication, Hoechst nuclear intensity, 48 h; Potency, µM (doses to about 46.1 µM), usual class: activators; 350,000 tested, 2.9% active; note: nearly all actives have a fitted effect of over 50% in size
Hits are given with their value; ! = a repeat was not active; [ ] = dose if it differs, or a comment. Rows were chosen to be rich in hits. Some 5.8% of all compounds tested hit in one or more screens of this group. Unless noted, calls come from the whole dose curve; as a rule, active = well fitted curve in the direction sought with a large enough effect; inconclusive = small, poorly fitted or top-dose-only effect, or another doubt; inactive = no such curve, though single readings can be large; an effect the other way counts as inactive or inconclusive.

How did CCCCSc1cnn(-c2ccccc2)c(=O)c1SCCCC do in these assays?
SW480 rereplic: inconclusive; KB-V1 cytotox: 18µM; 12-LOX inh: inactive; KB-3-1 tox: 18µM; PINK1 expr mod: inactive; MCF10A rerep: inconclusive

What do the screens show for `Cc1cccc(N2CCN(c3ccc(C(=O)O)cc3NC(=O)c3cccc(Cl)c3)CC2C)c1` (centres undefined)?
KB-V1 cytotox: inconclusive; 12-LOX inh: 45µM; KB-3-1 tox: inactive; PINK1 expr mod: inactive

Results for CC1=CC(C)C(COC(=O)C[N+]2(C)CCOCC2)C(C)C1 (centres undefined) ?
12-LOX inh: 20µM

What do the screens show for `Cc1cc(Oc2cccc(Cl)c2C#N)ccc1Cl`?
12-LOX inh: inactive

Results for CC(=O)c1cc2c(cc1NS(=O)(=O)c1ccccc1C)OCO2 ?
12-LOX inh: inactive

Results for C=CCN(CC=C)C(=S)NC(=O)c1ccc(OC)cc1 ?
SW480 rereplic: inactive; KB-V1 cytotox: 16.4µM; 12-LOX inh: inactive; KB-3-1 tox: inactive; PINK1 expr mod: inactive; MCF10A rerep: inactive

What do the screens show for `C(=C\CSc1nnnn1-c1ccccc1)/CSc1nnnn1-c1ccccc1`?
SW480 rereplic: inactive; KB-V1 cytotox: inconclusive; 12-LOX inh: inactive; KB-3-1 tox: inactive; PINK1 expr mod: inactive; MCF10A rerep: inactive[0.0737 µM]

What do the screens show for `C[C@H]1CN([C@@H](C)CO)C(=O)Cc2cc(NC(=O)CCC(F)(F)F)ccc2O[C@H]1CN(C)S(=O)(=O)c1ccc(Cl)cc1`?
SW480 rereplic: 3.3µM; KB-V1 cytotox: inactive; 12-LOX inh: inconclusive; KB-3-1 tox: 4.6µM; PINK1 expr mod: inactive; MCF10A rerep: 4.6µM

What do the screens show for `CC(NC(=O)C1CC1)C1CC2CCC1C2` (centres undefined)?
12-LOX inh: inactive

Results for CCCc1cc(=O)n2[nH]c(NC(=O)C3CCCCC3)nc2n1 ?
12-LOX inh: inactive

Results for O=C(/C=C/c1c(F)cccc1Cl)c1ccc(O)cc1 ?
SW480 rereplic: inconclusive; KB-V1 cytotox: inactive; 12-LOX inh: inconclusive; KB-3-1 tox: inconclusive; PINK1 expr mod: inactive; MCF10A rerep: 3.3µM

What do the screens show for `CC[C@@]1(O)C(=O)OCc2c1cc1n(c2=O)Cc2c-1nc1ccccc1c2/C=N/OC(C)(C)C`?
12-LOX inh: inactive[22.9 µM]

How did O/N=C/c1cccc(OCc2ccncc2)c1 do in these assays?
12-LOX inh: inactive

How did CCN(c1ccccc1)S(=O)(=O)c1ccc(OC)c(NC(=O)Cc2ccc(F)cc2)c1 do in these assays?
SW480 rereplic: inactive; KB-V1 cytotox: inactive; 12-LOX inh: inactive; KB-3-1 tox: inactive; PINK1 expr mod: inactive; MCF10A rerep: inconclusive

Results for COc1ccc(N2CCN(C(=O)CCNS(=O)(=O)c3ccc(Br)s3)CC2)cc1 ?
SW480 rereplic: inactive; KB-V1 cytotox: 13µM; 12-LOX inh: inactive; KB-3-1 tox: inconclusive; PINK1 expr mod: inactive; MCF10A rerep: inactive

Results for COc1ccc(Cl)c2sc(NC(=O)C3=COCCO3)nc12 ?
SW480 rereplic: 5.17µM; KB-V1 cytotox: inactive; 12-LOX inh: inactive; KB-3-1 tox: inactive; PINK1 expr mod: inactive; MCF10A rerep: inactive

How did CC(=O)NCCc1csc(-c2ccccc2)n1 do in these assays?
SW480 rereplic: inconclusive; KB-V1 cytotox: inactive; 12-LOX inh: inactive; KB-3-1 tox: inactive; MCF10A rerep: 6.51µM

How did COc1cc(OC)cc(C(=O)NCc2n[nH]c(=O)c3ccccc23)c1 do in these assays?
12-LOX inh: inactive

What do the screens show for `COc1cc2nc(SCc3ccc(Cl)cc3Cl)n(Cc3cccs3)c(=N)c2cc1OC`?
SW480 rereplic: inactive; KB-V1 cytotox: 6.5µM; 12-LOX inh: inactive; KB-3-1 tox: 23µM; PINK1 expr mod: inactive; MCF10A rerep: inconclusive

What do the screens show for `COc1ccc(/C=C/C(=O)NC(=S)NNC(=O)c2cccs2)cc1`?
SW480 rereplic: 23µM; KB-V1 cytotox: inconclusive; 12-LOX inh: inactive; KB-3-1 tox: inconclusive; PINK1 expr mod: inactive; MCF10A rerep: 10µM

Results for COCc1nc2ccccc2n1Cc1cccc(C)c1 ?
SW480 rereplic: inactive; KB-V1 cytotox: 16.4µM!; 12-LOX inh: inconclusive; KB-3-1 tox: inactive; PINK1 expr mod: inactive; MCF10A rerep: inactive

What do the screens show for `CCOC(=O)c1c(NC(=O)CSc2nnc(C)s2)sc2c1CCC(CC)C2` (centres undefined)?
SW480 rereplic: inconclusive; KB-V1 cytotox: 5.8µM; 12-LOX inh: inactive; KB-3-1 tox: inactive; PINK1 expr mod: inactive; MCF10A rerep: inactive

How did CN(C)c1nc(Nc2ccc(F)cc2)nc(Oc2ccc(F)cc2)n1 do in these assays?
SW480 rereplic: inactive; KB-V1 cytotox: inactive; 12-LOX inh: inactive; KB-3-1 tox: inactive; PINK1 expr mod: inactive; MCF10A rerep: inactive

Results for CC(=O)NC(C)C(=O)NC(C)c1ccc(Cl)cc1 (centres undefined) ?
12-LOX inh: inactive

How did CCOC(=O)C1=C(C)OC(n2cccc2)=C(C#N)C1c1ccc(OC)cc1 (centres undefined) do in these assays?
12-LOX inh: inactive

How did COc1ccc(C(=O)Nc2oc3ccccc3c(=O)c2-c2ccc3c(c2)OCO3)cc1 do in these assays?
12-LOX inh: inactive

Results for CCCCCCc1ccc(-c2ncc(N)cn2)cc1 ?
SW480 rereplic: inactive; KB-V1 cytotox: inactive; 12-LOX inh: inconclusive; KB-3-1 tox: inactive; PINK1 expr mod: inactive; MCF10A rerep: 13µM

Results for CC1(C(=O)Nc2cccc(Oc3ccccc3)c2)Cc2c(-c3ccccc3)ccnc2O1 (centres undefined) ?
KB-V1 cytotox: inactive; 12-LOX inh: inactive; KB-3-1 tox: inconclusive; PINK1 expr mod: inactive

How did Cc1ccc(CNC(=O)c2cc(=O)c3cc(Cl)ccc3o2)cc1 do in these assays?
12-LOX inh: inactive

How did COC(=O)[C@@]12C[C@@H](CC(=O)NCc3ccc(OC)c(OC)c3)C(=O)N(CCc3ccc(OC)c(OC)c3)C1=CCC(C)(C)C2 do in these assays?
KB-V1 cytotox: inconclusive; 12-LOX inh: inactive; KB-3-1 tox: inactive
